HEK293 tox – cytotoxicity in counter-screen for GLP-1R inverse agonists; AID 624418; HEK293 cAMP-luciferase reporter cells, luminescence, 24 h; 0.13% of 410,000 active; Potency, µM (series often up to 38.3 µM), for inactives: at the top dose activity change, negative = inhibition, most hits filed as inhibitors;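 further: loss of luciferase light is scored as toxicity; potency means the concentration at half of the fitted maximal effect; on the % scale 0 is the no-effect control and ±100 the full control effect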
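A 23 nL compound transfer followed 12 hours of cell culture at 37 deg C; exposure then lasted 24 hr. Luciferase assay detection reagent was dispensed and plates read for luminescence after a 12 min room-temperature wait.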
p53 reactivator – mutant p53 re-activation in reporter cells; 0.063% of 320,000 active; AID 504706; H1299 p53-A138V BP100-luciferase reporter, luminescence, 24 h; Potency, µM (top dose mostly 92.2 µM), without a hit: at the highest dose activity change, positive = activation, hits mostly activators; further: potency means the concentration at half of the fitted maximal effect; % of control where 0% means no effect; nearly all actives have a fitted effect of over 45% in size
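p53-null H1299 cells stably carrying temperature-sensitive p53-A138V and a BP100-luciferase reporter were pinned with compounds (4-point, 1:5 series) and held 24 hrs at 37 deg C. Luminescence was read 10 min after detection reagent.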
ClpP mod – qHTS Assay for Activators of ClpP. purified B. subtilis ClpP, FRET peptide cleavage, 20 min. Potency, µM (titrated, usually from 57.5 µM), for the others: top-dose activity change, negative = active. 1.9% of 340,000 active. AID 651965, 2013; active means well fitted falling curve with a large enough effect; inconclusive means small, poorly fitted or top-dose-only effect; inactive means no such curve, though single readings can be large or run the other way; further: potency means the concentration at half of the fitted maximal effect; the source files actives as falling curves though it sought activators and does not explain the sign; nearly all actives have a fitted effect of over 65% in size
Target sequence (P80244 whole entry, looked up): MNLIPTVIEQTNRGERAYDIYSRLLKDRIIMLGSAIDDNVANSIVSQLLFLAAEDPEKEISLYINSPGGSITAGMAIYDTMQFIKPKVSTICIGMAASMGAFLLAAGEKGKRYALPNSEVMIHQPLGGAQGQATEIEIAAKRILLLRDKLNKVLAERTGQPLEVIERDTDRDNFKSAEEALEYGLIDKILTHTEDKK
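Buffer: 100 mM Tris/HCl pH8, 100 mM KCl, 0.05% low protease BSA, 2.5% glycerol, 0.01% Tween-20. ClpP 10 microg/mL final; 20 min RT; delta FRET normalized to ADEP and DMSO controls.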
LDHA block – inhibitors of human lactate dehydrogenase A; P00338; purified LDHA, NADH/diaphorase-resazurin fluorescence; active compounds read low; activity change, % (values are at about 110 or 230 µM); 0.15% of 480,000 active; in the data active means activity change below about -30%; inconclusive means mostly about -25% to -30%;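 further: plate controls were DMSO wells for no effect and wells without enzyme for full effect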
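Human LDH5 (2 nM) was incubated with 0.06 mM NADH and 0.2 mM pyruvate for 5 min at room temperature in Tris pH 7.4. Remaining NADH was coupled through diaphorase/resazurin, and resorufin fluorescence was read at 0 and 20 min.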
GLP-1R inv ag – acts as inverse agonist at human GLP-1 receptor | HEK293 GLP-1R CRE-luciferase, luminescence, 24 h; GLP-1R form is constitutively active | Potency, µM (series often up to 38.3 µM), inactives show at the top dose activity change, negative = inhibition, actives largely listed as inhibitors | 1.6% of 410,000 active | P43220; further: potency means the concentration at half of the fitted maximal effect; on the % scale 0 is the no-effect control and ±100 the full control effect; nearly all actives have a fitted effect of over 55% in size
Target sequence (P43220 whole entry, looked up): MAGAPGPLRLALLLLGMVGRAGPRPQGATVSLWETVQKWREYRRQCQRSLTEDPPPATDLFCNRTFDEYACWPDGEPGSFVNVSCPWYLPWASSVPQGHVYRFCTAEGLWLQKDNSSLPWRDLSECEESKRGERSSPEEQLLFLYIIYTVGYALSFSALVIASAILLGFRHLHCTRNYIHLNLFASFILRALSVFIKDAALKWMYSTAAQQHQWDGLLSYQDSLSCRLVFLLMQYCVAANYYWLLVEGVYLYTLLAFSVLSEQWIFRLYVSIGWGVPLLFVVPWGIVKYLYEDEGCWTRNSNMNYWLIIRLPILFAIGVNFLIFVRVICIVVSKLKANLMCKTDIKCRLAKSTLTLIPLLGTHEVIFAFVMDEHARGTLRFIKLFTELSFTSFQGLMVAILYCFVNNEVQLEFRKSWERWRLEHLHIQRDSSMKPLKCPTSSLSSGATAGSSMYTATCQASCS
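Cells are plated, allowed 12 hours at 37 deg C, then treated with compounds for 24 hr before luciferase detection reagent is added and luminescence is read after 12 min at room temperature. The HEK293 line carries constitutively active GLP-1R with a cAMP-responsive reporter.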
GLP1R ag – activates the human GLP-1 receptor | 0.007% of 380,000 active | HEK293 GLP-1R CRE-luciferase, luminescence, 4-6 h; cells express a hypersensitive GLP-1R form | P43220 | Potency, µM (highest dose often 45.6 µM), without a hit: at the top dose activation, most hits filed as activators | AID 624172; further: potency means the concentration at half of the fitted maximal effect; % of control where 0% means no effect
* = called active by the depositor; i = inactive; ? = inconclusive; . = no result given; [ ] = remark or other dose. An excerpt weighted towards active compounds, which were near 2.9% of everything screened. Unless noted, the call rests on the fitted dose curve; in most records, active means well fitted curve in the direction sought with a large enough effect; inconclusive means small, poorly fitted or top-dose-only effect, or another doubt; inactive means no such curve, though single readings can be large; an effect the other way counts as inactive or inconclusive.

SMILES | HEK293 tox | p53 reactivator | ClpP mod | LDHA block | GLP-1R inv ag | GLP1R ag
COc1cc2[nH]c3c(N4CCN(c5ccc(Cl)cc5)CC4)ncnc3c2cc1OC | -12% | -1% | 25µM* | -3 | 4% | -3%
N#CC1=C(N)C(C#N)(C#N)C(c2cccnc2)C2CC(c3ccccc3)CC=C12 (centres undefined) | 123% | -29% | 83% | 12 | ? | -32%
O=C(c1sc2cc(Cl)ccc2c1Cl)N1CCN(CCc2ccccn2)CC1 | 8% | -1% | 1% | -2 | ? | -5%
C=CCN(c1ccc(Br)cc1C(=O)OC)S(C)(=O)=O | 4% | -5% | 0% | -2 | 27% | 8%
CC(C)=CCN1CCN(Cc2cccn2-c2ccccn2)CC1CCO (centres undefined) | 2%[7.66 µM] | -3% | 28µM* | -10 | 8%[7.66 µM] | 1%
Cn1c(=O)[nH]c2nc[nH]c2c1=O | 0% | 5% | 0% | -8 | 10% | 28%
CCc1cccc(C)c1NC(=O)CN1C(=O)c2c(c3ccccc3n2C)C1c1ccc(OC)cc1 (centres undefined) | -15% | . | 25µM* | 1 | ? | .
Cc1c(C(=O)OC(C)C(C)C[N+](C)(C)C)oc2ccccc12 (centres undefined) | 5% | -5% | 28µM* | ? | 0% | -5%
Cc1cccc(OC(C)C(=O)Nc2cc(Cl)ccc2-n2cncn2)c1 (centres undefined) | 1% | -14% | -1% | -5 | ? | 16%
Cc1ccnc(NC(=S)NC(=O)/C=C/c2ccccc2)c1 | -19% | 11% | 2% | -2 | 17% | -3%
COc1ccc(OCC(=O)Nc2ccc(-c3nc4ccccc4o3)cc2)cc1 | . | . | . | 0 | . | .
Cc1nn2c(c1-c1ccccc1)NC1=C(C(=O)CCC1)C2c1ccccc1 (centres undefined) | -3% | -2% | 8.9µM* | -6 | -3% | -13%
O=C(c1cc2cc(Cl)ccc2[nH]1)N1CCN(Cc2ccc3c(c2)OCO3)CC1 | -17% | 19% | -6% | 0 | 11µM* | -3%
O=C(Cn1cc(C(F)(F)F)ccc1=O)N/N=C/c1ccccc1O | -5% | 5% | -5% | -1 | ? | 3%
CCN(CC)C(=O)N1c2ccccc2C=Cc2ccccc21 | -6% | 6% | 0% | -2 | 5.6µM* | 1%
Cc1cccc(N2CC(C(=O)OCC(=O)Nc3sccc3C(N)=O)CC2=O)c1C (centres undefined) | -12% | 6% | . | -4 | 6% | 1%
Cc1ccc(C(C)C)c(OCC(O)CN2CCc3ccccc3C2)c1 (centres undefined) | ? | -15% | . | 1 | ? | -2%
Cc1ccc(S(=O)(=O)c2nnn3c2nc(NCc2ccccc2)c2sccc23)cc1 | 0% | . | 20µM* | -7 | 30% | .
c1ccc2oc(-c3ccc(Nc4nc(N5CCCCC5)nc(N5CCOCC5)n4)cc3)nc2c1 | . | 8% | . | . | . | .
O=C(Cn1c(-c2cccs2)cc2ccccc21)NCCCN1CCN(c2ccccc2F)CC1 | -1% | . | ? | 1 | 48% | .
CCCN(CCC)c1nc(N)nc(-c2cc(Cl)ccc2OC)n1 | -18% | -1% | -30% | -3 | 8.9µM* | 22%
CC1CCN(CC(=O)Nc2cccc(C(=O)Nc3cccc(C(F)(F)F)c3)c2)CC1 | ? | 5% | . | -5 | 3.2µM* | 16%
CCc1nc2oc3cc(OC)ccc3c(=O)c2c(=O)n1Cc1ccco1 | -4% | 2% | -4% | 3 | 19% | 5%
COc1ccc2c(c1OC)CCC2=O | -4% | 5% | 28µM* | 0 | 0% | -4%
CCn1c(COc2ccccc2OC)nc2ccccc21 | -13% | ? | -3% | -8 | -6% | 4%
SMILES | HEK293 tox | p53 reactivator | ClpP mod | LDHA block | GLP-1R inv ag | GLP1R ag
CC(C)=CC(=O)OCC(=O)Nc1cc([N+](=O)[O-])ccc1F | 2% | 16% | -1% | -7 | 1% | -8%
Cc1cc(CN(C)C(=O)c2ccc(OC3CCN(S(=O)(=O)N(C)C)CC3)cc2)n[nH]1 | -5% | -6% | 0% | -4 | 18% | 7%
COC(=O)c1scc(-c2ccc(C)cc2)c1S(=O)(=O)Nc1cc(C)c(Cl)cc1OC | -1% | . | -2% | 1 | 10µM* | .
Cc1cc(C)n(CCCN2CCC(C(=O)Nc3cccc(-c4cccc(F)c4)c3)CC2)n1 | ? | ? | 1% | -2 | 7.1µM* | -8%
OC(COc1c(F)cc(Br)cc1F)CN1CCc2ccccc2C1 (centres undefined) | 2% | -9% | 3% | 1 | ? | -4%
COc1cc(C=NNc2ccc(S(=O)(=O)Nc3ccccc3C(=O)O)cc2[N+](=O)[O-])ccc1O | 6% | -4% | 0% | -9 | 18% | 0%
C=CCNc1nc(-c2ccccc2)c(C(=O)OCC)cc1C#N | ? | 6% | -15% | -3 | 5µM* | 25%
CS/C(Nc1cc(Cl)ccc1Cl)=C(/C#N)C(=O)c1ccco1 | -5% | 5% | 0% | -48* | 6.3µM* | -4%
Cc1ccc(S(=O)(=O)c2nnn3c2nc(NCc2ccc(F)cc2)c2sccc23)cc1 | 4% | . | -11% | 0 | 18% | .
COc1ccc(CCCc2nnc(SCC(=O)Nc3nc(C)cs3)n2C)cc1 | -4% | -4% | 0% | 0 | -10% | 0%
Cc1cc(=O)oc2cc(OCC(=O)N3CCCc4ccccc43)ccc12 | -16% | -2% | ? | 2 | 3% | 2%
CCN1C/C(=C/c2ccc(OC)c(O)c2)C(=O)/C(=C/c2ccc(OC)c(O)c2)C1 | ? | -9% | 0% | 0 | ? | 3%
CCOc1cccc2sc(=NC(=O)CCS(=O)(=O)c3ccc(F)cc3)n(C)c12 | 23% | -8% | ? | -7 | 5% | -1%
O=c1nc2ccccc2c2n1CC(CN1CCN(Cc3ccccc3)CC1)N2 (centres undefined) | -17% | -21% | 16µM* | -1 | -1% | -9%
CC(C)C(=O)Nc1ccc(Br)cc1Cl | -2% | -5% | . | -3 | 3% | 8%
CCOc1ccc(C(=O)N2CCN(c3nc4sc5c(c4c(=O)n3C)CCCC5)CC2)cc1 | . | . | . | 1 | . | .
CCOC(=O)N1CCN(c2nc(-c3cccc(OC)c3)cc(C(F)(F)F)n2)CC1 | 10% | -6% | 28µM* | 3 | 2% | -9%
O=S(=O)(NCCSc1ccccc1)c1ccc(F)cc1 | 19% | -2% | -1% | 0 | 10µM* | 13%
CC(=O)N1CCN(C(=O)CN2C(=O)NC(C)(c3ccc4ccccc4c3)C2=O)CC1 (centres undefined) | 12% | 0% | -2% | -15 | 17% | 21%

High-throughput results from PubChem BioAssay.
